# Measured values published in the supplement of paper PMC8007513.
# Structures can show the parent of a compound that is named as a salt. ± gives the standard error. The campaign covered roughly 1,300 compounds. About 130 (10%) showed an effect of 50% or more. This excerpt belongs to a sample that is enriched for strong results.
# Tested on: Trichoderma virens ATCC 9645
# Assay: growth yield (OD600) with compound + IPBC relative to untreated control; higher = less growth inhibition
# Details: compound concentration: 100 uM, IPBC concentration: 200 ng/ml
# Summary of the method: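 Spores of Trichoderma virens ATCC 9645, taken from potato dextrose agar plates grown for 7 days, were suspended at 15,000 spores ml^−1 in potato dextrose broth. In 96-well plates, 100 μl aliquots held library compounds at 100 μM final, either alone or together with a biocide at 200 ng ml^−1, and were grown at 30 °C. A BioTek EL800 read OD600 at 40 h and 72 h. Growth values are given relative to the control lacking both agents and are means of duplicate screens.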
Compound,growth yield (40 h),growth yield (72 h)
CCCCOc1ccc(C(=O)CCN2CCCCC2)cc1 [Dyclonine hydrochloride] + CCCCNC(=O)OCC#CI [3-iodo-2-propynyl butylcarbamate (IPBC)],75.4 ± 1.1%,90.8 ± 1.5%
"O=C1c2cccc(O)c2C(=O)c2c(O)cccc21 [1,8-Dihydroxyanthraquinone] + CCCCNC(=O)OCC#CI [3-iodo-2-propynyl butylcarbamate (IPBC)]",55.12 ± 0.16%,77.2 ± 1.9%
Cc1ncc(CO)c(CO)c1O [Pyridoxine hydrochloride] + CCCCNC(=O)OCC#CI [3-iodo-2-propynyl butylcarbamate (IPBC)],79.58 ± 0.79%,85.7 ± 2.2%
NC[C@H]1CC[C@H](C(=O)O)CC1 [Tranexamic acid] + CCCCNC(=O)OCC#CI [3-iodo-2-propynyl butylcarbamate (IPBC)],100 ± 3.8%,104 ± 1.1%
CC[C@H](C)C(=O)O[C@H]1C[C@@H](C)C=C2C=C[C@H](C)[C@H](CC[C@@H]3C[C@@H](O)CC(=O)O3)[C@H]21 [Lovastatin] + CCCCNC(=O)OCC#CI [3-iodo-2-propynyl butylcarbamate (IPBC)],104 ± 4%,103 ± 1.6%
O=C1c2ccccc2S(=O)(=O)N1CCCCN1CCN(c2ncccn2)CC1 [Ipsapirone] + CCCCNC(=O)OCC#CI [3-iodo-2-propynyl butylcarbamate (IPBC)],87.4 ± 4.8%,90.7 ± 1.8%
O=C(O)CN(CCN(CC(=O)O)CC(=O)O)CCN(CC(=O)O)CC(=O)O [Pentetic acid] + CCCCNC(=O)OCC#CI [3-iodo-2-propynyl butylcarbamate (IPBC)],18.7 ± 1.6%,88.41 ± 0.73%
O=C1c2c(O)ccc(O)c2C(=O)c2c(NCCNCCO)ccc(NCCNCCO)c21 [Mitoxantrone dihydrochloride] + CCCCNC(=O)OCC#CI [3-iodo-2-propynyl butylcarbamate (IPBC)],1.27 ± 1.3%,0%
CCC(Cc1c(I)cc(I)c(N)c1I)C(=O)O (centres undefined) [Iopanoic acid] + CCCCNC(=O)OCC#CI [3-iodo-2-propynyl butylcarbamate (IPBC)],70.2 ± 2.5%,88.3 ± 4.4%
CN(C)[C@@H]1C(O)=C(C(N)=O)C(=O)[C@@]2(O)C(O)=C3C(=O)c4c(O)cccc4[C@@](C)(O)[C@H]3C[C@@H]12 [Tetracycline hydrochloride] + CCCCNC(=O)OCC#CI [3-iodo-2-propynyl butylcarbamate (IPBC)],99.3 ± 11%,96.9 ± 6.3%
N=C(N)c1ccc(OCCCCCOc2ccc(C(=N)N)cc2)cc1 [Pentamidine isethionate] + CCCCNC(=O)OCC#CI [3-iodo-2-propynyl butylcarbamate (IPBC)],2.7 ± 0.48%,2.1 ± 0.42%
COc1cccc(C2(O)CCCCC2CN(C)C)c1 (centres undefined) [Tramadol hydrochloride] + CCCCNC(=O)OCC#CI [3-iodo-2-propynyl butylcarbamate (IPBC)],87.5 ± 2.1%,90.51 ± 0.73%
Cc1ccccc1C(=O)Nc1ccc(C(=O)N2CCCC(O)c3cc(Cl)ccc32)c(C)c1 (centres undefined) [Tolvaptan] + CCCCNC(=O)OCC#CI [3-iodo-2-propynyl butylcarbamate (IPBC)],107 ± 2.5%,107.1 ± 0.94%
CC(=O)OCC1=C(C(=O)O)N2C(=O)[C@@H](NC(=O)Cc3cccs3)[C@H]2SC1 [Cephalothin sodium salt] + CCCCNC(=O)OCC#CI [3-iodo-2-propynyl butylcarbamate (IPBC)],91.7 ± 8.4%,90.9 ± 7.9%
CN(C)[C@@H]1C(O)=C(C(N)=O)C(=O)[C@@]2(O)C(O)=C3C(=O)c4c(O)ccc(Cl)c4[C@@H](O)[C@H]3C[C@@H]12 [Demeclocycline hydrochloride] + CCCCNC(=O)OCC#CI [3-iodo-2-propynyl butylcarbamate (IPBC)],68.8 ± 2.4%,76.1 ± 1.1%
CN1CCN(C(=O)OC2c3nccnc3C(=O)N2c2ccc(Cl)cn2)CC1 (centres undefined) [Zopiclone] + CCCCNC(=O)OCC#CI [3-iodo-2-propynyl butylcarbamate (IPBC)],91.8 ± 2.5%,93 ± 1.4%
COCCCOc1cc(C[C@@H](C[C@H](N)[C@@H](O)C[C@H](C(=O)NCC(C)(C)C(N)=O)C(C)C)C(C)C)ccc1OC [Aliskiren hemifumarate] + CCCCNC(=O)OCC#CI [3-iodo-2-propynyl butylcarbamate (IPBC)],93.4 ± 5.1%,99.1 ± 1.1%
O=P(O)(O)C(O)(Cc1cccnc1)P(=O)(O)O [Risedronic acid monohydrate] + CCCCNC(=O)OCC#CI [3-iodo-2-propynyl butylcarbamate (IPBC)],88.8 ± 2.7%,91.66 ± 0.42%
Nc1nc(O)c2ncn(CCC(CO)CO)c2n1 [Penciclovir] + CCCCNC(=O)OCC#CI [3-iodo-2-propynyl butylcarbamate (IPBC)],82.76 ± 0.48%,95.6 ± 1.3%

Compound,growth yield (40 h),growth yield (72 h)
CCCNC(C)(C)COC(=O)c1ccccc1 [Meprylcaine hydrochloride] + CCCCNC(=O)OCC#CI [3-iodo-2-propynyl butylcarbamate (IPBC)],87.7 ± 7.6%,91.8 ± 5.1%
CC(=O)OC[C@H]1O[C@@H]([S-])[C@H](OC(C)=O)[C@@H](OC(C)=O)[C@@H]1OC(C)=O.CCP(CC)CC.[Au+] [Auranofin] + CCCCNC(=O)OCC#CI [3-iodo-2-propynyl butylcarbamate (IPBC)],23.2 ± 1.3%,29.7 ± 2.4%
CCCCOc1ccc(CC(=O)NO)cc1 [Bufexamac] + CCCCNC(=O)OCC#CI [3-iodo-2-propynyl butylcarbamate (IPBC)],99.59 ± 0.16%,95.438 ± 1e-14%
CCc1cccc(CC)c1NC(=O)CN(CC(=O)O)CC(=O)O [Etifenin] + CCCCNC(=O)OCC#CI [3-iodo-2-propynyl butylcarbamate (IPBC)],87.7 ± 4.1%,94.4 ± 2.3%
CC1=C(/C=C/C(C)=C/C=C/C(C)=C\C(=O)O)C(C)(C)CCC1 [Isotretinoin] + CCCCNC(=O)OCC#CI [3-iodo-2-propynyl butylcarbamate (IPBC)],83.5%,105 ± 16%
CCC1(c2ccccc2)NC(=O)N(C)C1=O (centres undefined) [Mephenytoin] + CCCCNC(=O)OCC#CI [3-iodo-2-propynyl butylcarbamate (IPBC)],88.5 ± 2.4%,100 ± 9.9%
CCOc1ccccc1OC(c1ccccc1)C1CNCCO1 (centres undefined) [Reboxetine mesylate] + CCCCNC(=O)OCC#CI [3-iodo-2-propynyl butylcarbamate (IPBC)],82.92 ± 0.32%,90.61 ± 0.63%
C[N+]1(C)CCC(OC(=O)C(O)(c2ccccc2)C2CCCC2)C1 (centres undefined) [Glycopyrrolate] + CCCCNC(=O)OCC#CI [3-iodo-2-propynyl butylcarbamate (IPBC)],101 ± 14%,98.7 ± 8.1%
O=C1c2c(O)cccc2Cc2cccc(O)c21 [Anthralin] + CCCCNC(=O)OCC#CI [3-iodo-2-propynyl butylcarbamate (IPBC)],71.8 ± 3.8%,82.4 ± 1.3%
CO[C@H]1/C=C/O[C@@]2(C)Oc3c(C)c(O)c4c(O)c(c(/C=N/N5CCN(C6CCCC6)CC5)c(O)c4c3C2=O)NC(=O)/C(C)=C\C=C\[C@H](C)[C@H](O)[C@@H](C)[C@@H](O)[C@@H](C)[C@H](OC(C)=O)[C@@H]1C [Rifapentine] + CCCCNC(=O)OCC#CI [3-iodo-2-propynyl butylcarbamate (IPBC)],90.2 ± 0.95%,94.5 ± 2.6%
CC(N)C(O)c1ccccc1 (centres undefined) [Phenylpropanolamine hydrochloride] + CCCCNC(=O)OCC#CI [3-iodo-2-propynyl butylcarbamate (IPBC)],97.1 ± 7.5%,101 ± 3.5%
COc1c(N2C[C@@H]3CCCN[C@@H]3C2)c(F)cc2c(=O)c(C(=O)O)cn(C3CC3)c12 [Moxifloxacin] + CCCCNC(=O)OCC#CI [3-iodo-2-propynyl butylcarbamate (IPBC)],109 ± 2.7%,105 ± 3.5%
Cc1ccc(N(CC2=NCCN2)c2cccc(O)c2)cc1 [Phentolamine hydrochloride] + CCCCNC(=O)OCC#CI [3-iodo-2-propynyl butylcarbamate (IPBC)],86.25 ± 0.79%,97.64 ± 0.73%
COc1ccc(C[C@@H]2c3cc(OC)c(OC)cc3CC[N@+]2(C)CCC(=O)OCCCCCOC(=O)CC[N@@+]2(C)CCc3cc(OC)c(OC)cc3[C@H]2Cc2ccc(OC)c(OC)c2)cc1OC [Cisatracurium besylate] + CCCCNC(=O)OCC#CI [3-iodo-2-propynyl butylcarbamate (IPBC)],78.3 ± 2.1%,85.9 ± 4.1%
CCN(CC)CCOC(=O)C(Cc1cccc2ccccc12)CC1CCCO1 (centres undefined) [Nafronyl oxalate] + CCCCNC(=O)OCC#CI [3-iodo-2-propynyl butylcarbamate (IPBC)],71.5 ± 1.3%,87.36 ± 0.1%
CO[C@H]1/C=C/O[C@@]2(C)Oc3c(C)c(O)c4c(c3C2=O)C2=NC3(CCN(CC(C)C)CC3)NC2=C(NC(=O)/C(C)=C\C=C\[C@H](C)[C@H](O)[C@@H](C)[C@@H](O)[C@@H](C)[C@H](OC(C)=O)[C@@H]1C)C4=O [Rifabutin] + CCCCNC(=O)OCC#CI [3-iodo-2-propynyl butylcarbamate (IPBC)],99.4%,97.1 ± 8.4%
CN1CCCC(CC2c3ccccc3Sc3ccccc32)C1 (centres undefined) [Metixene hydrochloride] + CCCCNC(=O)OCC#CI [3-iodo-2-propynyl butylcarbamate (IPBC)],48.9 ± 2.2%,85.3 ± 2%
CCCCCC[C@H]1C(=O)O[C@H](C)[C@H](NC(=O)c2cccc(NC=O)c2O)C(=O)O[C@@H](C)[C@@H]1OC(=O)CC(C)C [Antimycin A] + CCCCNC(=O)OCC#CI [3-iodo-2-propynyl butylcarbamate (IPBC)],17.6 ± 1.1%,42.9 ± 2.4%
